Shown are actives, neighbours in structure and some others; about 17% of the full set was active somewhere.
TDP1 cell noCPT: qHTS for Inhibitors of human tyrosyl-DNA phosphodiesterase 1 (TDP1): qHTS in cells in absence of CPT; DT40 Tdp1-/- hTDP1 cells, no CPT, ATP luminescence, 48 h; AID 686978, 2013; actives 15% (n = 420,000); Potency, µM (top dose mostly 46.2 µM), without a hit: at the top dose activity change, negative = growth inhibition, usual class: inhibitors; also: % is scaled to controls: 0 for no effect and ±100 for the full control effect; nearly all actives have a fitted effect of over 55% in size
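Seeded 400 DT40-hTDP1 cells/well (vehicle DMSO, no 20 nM CPT); pinned compounds; ≥48 hr at 37 °C; CellTiter-Glo luminescence as viability measure.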
TGFb inhibitor: qHTS for Inhibitors of TGF-b; HepG2 CAGA-GFP TGF-b/SMAD3 reporter, GFP fluorescence, 18 h; TGF-beta stimulated, 500 pg/mL final; Potency, µM (series often up to 46.1 µM), for inactives: top-dose activity, negative = inhibition, actives largely listed as inhibitors; actives 1.2% (n = 410,000); also: % is scaled to controls: 0 for no effect and ±100 for the full control effect; nearly all actives have a fitted effect of over 65% in size
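First, reporter cells (HEPG2 CAGA-GFP) rested 2 h at 37 degrees C. Next, compounds were pinned in and TGF-beta added to 500 pg/mL final. After 18 h, GFP was imaged per cell and summed per well.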
DT40 TDP1 CPT: qHTS for Inhibitors of human tyrosyl-DNA phosphodiesterase 1 (TDP1): qHTS in cells in presence of CPT | Potency, µM (titrated, usually from 46.2 µM), inactives show at the top dose activity change, negative = growth inhibition, most hits filed as inhibitors | chicken DT40 Tdp1-/-;hTDP1 cells + 20 nM CPT, ATP luminescence, 48 h | actives 12% (n = 420,000); also: % is scaled to controls: 0 for no effect and ±100 for the full control effect; nearly all actives have a fitted effect of over 55% in size
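Chicken DT40 Tdp1-/- cells complemented with human TDP1, 400 cells/well, exposed to compounds plus 20 nM camptothecin for at least 48 h at 37 C; viability read as ATP content by CellTiter-Glo luminescence.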
HepG2 viability: qHTS for Inhibitors of TGF-b: Cytotox Counterscreen. HepG2 CAGA-GFP viability, ATP luminescence, 18 h. actives 0.76% (n = 410,000). Potency, µM (doses to about 46.1 µM), for inactives: at the highest dose activity change, negative = cytotoxicity, actives largely listed as cytotoxic
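HepG2 CAGA-GFP cells (1000/well, DMEM with 1% FBS) received compound, then TGF-beta at 500 pg/mL final, and were incubated 18 hours at 37 degrees C. Viability was read by CellTiter-Glo luminescence. Media-only wells were set as complete cell-killing and DMSO as no toxicity.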
HT1080NT lethal: qHTS for induction of synthetic lethality in tumor cells producing 2HG: qHTS for the HT-1080-NT fibrosarcoma cell line; Potency, µM (doses to about 46.1 µM), for inactives: at the highest dose activity, negative = less viability, most hits filed as cytotoxic; HT-1080-NT fibrosarcoma viability, CellTiter-Glo ATP luminescence, 48 h; actives 1.6% (n = 360,000); AID 686970, 2013;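 also: NT is the 2HG producing partner of a matched IDH1 knockdown line; 0% = DMSO-treated cells and -100% = media-only wells without cells; nearly all actives have a fitted effect of over 55% in size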
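Compounds were tested in concentration-response format on HT-1080-NT cells for 48 hours at 37 degrees C. Cell viability came from CellTiter-Glo luminescence; curves were classified by r2, response magnitude and activity.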
HT1080 IDH1KD tx: qHTS for induction of synthetic lethality in tumor cells producing 2HG: qHTS for the HT-1080-IDH1KD cell line. Potency, µM (titrated, usually from 46.1 µM), inactives show at the highest dose activity, negative = toxicity, usual class: cytotoxic. actives 2% (n = 360,000). HT-1080 IDH1 knockdown viability, ATP luminescence, 48 h;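 also: 0% = DMSO wells and -100% = cell-free medium wells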
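Luminescent ATP read-out (CellTiter-Glo, 10 min at room temperature) after 48 h compound exposure at 37 °C gave viability of IDH1-knockdown HT-1080 cells. Activity was normalised to DMSO and cell-free wells, then fitted as concentration-response curves.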
Active calls of the source: *; ? = inconclusive; · = no result shown; ! = not confirmed by another sample; [ ] = remark or other dose. Calls follow the shape of the dose curve; as a rule, active = well fitted curve in the direction sought with a large enough effect; inconclusive = small, poorly fitted or top-dose-only effect, or another doubt; inactive = no such curve, though single readings can be large; an effect the other way counts as inactive or inconclusive. Potency is read from the fitted curve at half-maximal effect.

SMILES	TDP1 cell noCPT	TGFb inhibitor	DT40 TDP1 CPT	HepG2 viability	HT1080NT lethal	HT1080 IDH1KD tx
CCn1cc(-c2nnnn2-c2ccc(Cl)cc2)c(=O)c2ccccc21	-24.9%	-10.7%	0.1%	-4.9%	-3.4%	-7.2%
Nc1nc(SCc2ccc(Cl)c(Cl)c2)n[nH]1	-20.5%	-25.3%	?	0.9%	-14.3%	-14.4%
COc1ccc(S(=O)(=O)NCCc2csc3nc(-c4cccc(C)c4)nn23)cc1F	20.6µM*	0.0%	?	-19.9%	·	·
Cc1ccc(NC(=O)C2(C)CCN2C(=O)C2(c3ccc(Cl)cc3)CC2)cc1 (configuration not stated)	18.4µM*	-23.0%	14.6µM*	-15.3%	-12.2%	-18.9%
COc1ccc(-c2nc3scc(CCNS(=O)(=O)c4ccc(F)cc4F)n3n2)cc1OC	18.4µM*	0.0%	?	0.2%	·	·
OC(c1ccc(F)cc1)c1nc(-c2ccncc2)cs1 (configuration not stated)	7.31µM*	4.6%	7.31µM*	-4.1%	-14.4%	?
O=C(CC1Nc2cccc3cccc(c23)NC1=O)Nc1ccccc1 (configuration not stated)	25.9µM*	2.0%	?	-7.2%	-5.4%	-4.9%
Cc1cccc(NC(=O)N2C3CCCC2CC(NC(=O)C2CC2)C3)c1 (configuration not stated)	-8.4%	-12.7%	4.1%	-22.4%	2.8%	-1.3%
CC1CC(C)CN(C(CCc2ccccc2)C(=O)NC2CCCCC2)C1 (configuration not stated)	-15.6%	-23.5%	?	-5.9%	-3.1%	1.8%
CCCCCN(C(=O)CCC(=O)OCCOc1cccc(C)c1)c1c(N)n(CCCC)c(=O)[nH]c1=O	20.6µM*	-16.7%	?	-0.9%	-5.3%	-10.2%
Cc1cccc(NC(=O)c2ccc(S(=O)(=O)N3CCCCC3)cc2)c1	-12.3%	0.0%	-14.2%	-41.9%	0.5%	-6.1%
CN(C)c1ccc(C2C=Cc3ccccc32)c2ccccc12 (configuration not stated)	?	-1.4%	-19.2%	-21.9%	·	·
Cc1ccc(S(=O)(=O)N2CCC[C@H]2C(=O)Nc2ccc(F)cc2C)cc1	-11.1%	?	?	-24.7%	-8.7%	4.0%
OCc1nc2ccccc2n1Cc1c(F)cccc1Cl	14.6µM*!	2.8%	?	3.9%	5.3%	0.7%
Nc1sc(Cc2ccccc2)cc1C(=O)c1c(-c2ccccc2)[nH]c2ccccc12	4.61µM*	·	3.66µM*	·	7.31µM*	4.61µM*
COC(=O)c1cc(Br)c(=O)n(-c2cccc(F)c2)c1	-2.3%	-4.5%	-0.6%	11.4%	0.8%	16.8%
CC(=O)NCCn1c(SCc2ccc(C)cc2C)nc2ccccc2c1=O	8.2µM*	-4.1%	10.3µM*	-22.8%	-9.9%	-18.6%
CCCCCCSc1cccc(-c2nc3ccc(Cl)cn3c2NCc2ccccc2)c1	23.1µM*	12.9%	20.6µM*	-11.1%	-4.1%	6.5%
Cc1cc(NC(=O)Cc2ccccc2[N+](=O)[O-])no1	?	2.7%	?	7.4%	4.7%	0.6%
Cc1nn2c(=O)cc(COC(=O)c3cccc(NC(=O)COc4ccc(C)c(C)c4)c3)nc2s1	-5.6%	-21.1%	17.0%	-20.8%	·	·
O=C(Nc1cccc(Oc2ccccc2)c1)C1Cc2c(-c3ccccc3)ccnc2O1 (configuration not stated)	?	-7.9%	23.1µM*	-0.3%	-6.8%	0.5%
Cc1cc(C(C)(C)C)cc(CN2CCN(S(=O)(=O)c3cccs3)CC2)c1O	0.184µM*	-10.5%	-6.5%	-28.5%	-2.8%	0.0%
Cc1ccc(S(=O)(=O)NCC(=O)NCc2ccncc2)cc1	-3.7%	1.8%	-12.2%	-5.9%	8.7%	8.8%
Cc1cc(C)c(NC(=O)Cn2c(=O)n(CCc3ccccc3)c(=O)c3ccccc32)c(C)c1	20.6µM*	-0.9%	14.6µM*	0.8%	·	·
O=C(CS(=O)(=O)c1cccc2nsnc12)Nc1ccccc1Cl	-23.7%	0.7%	1.7%	0.9%	·	·
SMILES	TDP1 cell noCPT	TGFb inhibitor	DT40 TDP1 CPT	HepG2 viability	HT1080NT lethal	HT1080 IDH1KD tx
Cc1nnc(SCc2ccc(Cl)cc2Cl)[nH]c1=O	-16.5%	-9.6%	-12.3%	-10.0%	-0.5%	6.1%
COc1cccc(-c2nn(-c3ccc(C)cc3)cc2C(=O)N2CCc3cc(OC)c(OC)cc3C2)c1	?	-2.7%	18.4µM*	-2.7%	?	20.6µM*
C[C@H](CO)N1C[C@H](C)[C@@H](CN(C)S(=O)(=O)c2cccs2)Oc2ccc(NS(=O)(=O)c3ccccc3)cc2C1=O	?	4.0%	?	1.1%	-4.9%	-4.3%
CCOc1ccc(OCc2ccc(C(=O)N/N=C(\C)c3ccccn3)cc2)cc1	0.651µM*	-23.3%	0.92µM*	-4.3%	?	?
COc1cc(CNCCSc2nnnn2C)ccc1OCc1ccc(F)cc1	20.6µM*	-19.9%	18.4µM*	-30.2%	·	·
CCCCN(C)C(=O)c1nc2ccccn2c1CN1CCN(C/C=C/c2ccccc2)CC1	25.9µM*	?	?	-0.3%	-5.6%	3.6%
Cc1cccc(-n2ncc3c2CCCC3NC(=O)C2=CC(=O)CC(C)(C)O2)c1C (configuration not stated)	8.2µM*	-6.9%	4.61µM*	13.6%	?	-18.1%
C[C@@H]1COC(=O)[C@H](Cc2ccc(F)cc2)CC/C=C\C[C@@H](CC(=O)NCCO)C(=O)N1	-6.5%	8.1%	1.0%	4.6%	19.9%	16.0%
OC(c1ccc(F)cc1)c1nc(-c2cccc(F)c2)cs1 (configuration not stated)	?	-8.4%	?	-45.9%	-16.0%	-12.5%
COCCCn1c(=O)c2sccc2n2c(CCCC(=O)Nc3cccc(C(F)(F)F)c3)nnc12	20.6µM*	?	16.4µM*	-22.8%	·	·
Cc1c(C(=O)NCC2CCCO2)oc2ccc3c(c12)C(=O)CC(C)(C)O3 (configuration not stated)	?	2.8%	-21.6%	-22.7%	2.8%	1.4%
NNc1ccc(S(=O)(=O)N2CCCCC2)cn1	-20.5%	-25.3%	-21.6%	-43.8%	-14.5%	-7.4%
Cc1cc(C)c(C(N)=O)c(Nc2ccc(F)cc2)n1	-21.9%	-0.8%	5.3%	16.6%	14.4%	-0.9%

High-throughput results: PubChem BioAssay, National Center for Advancing Translational Sciences (NCATS)
